Compound activity deposited in PubChem BioAssay by National Center for Advancing Translational Sciences (NCATS).
Only some compounds are listed: those with a hit (about 2.4% of all), similar ones and a draw of the others.
Anthrax LT inh = inhibitors of anthrax lethal toxin internalization; Cells, anthrax lethal toxin internalization, FRET ratio (460/530); Potency, µM (titrated, usually from 40 µM), without a hit: at the highest dose activity change, negative = inhibition, actives largely listed as inhibitors; hit rate 0.67% among 70,000; AID 912; also: % is scaled to controls: 0 for no effect and ±100 for the full control effect; nearly all actives have a fitted effect of over 50% in size
AmpC nodet inh = inhibitors of E. coli AmpC beta-lactamase without detergent. P00811. Potency, µM (highest dose often 28.7 µM), for inactives: at the top dose activity change, negative = inhibition. hit rate 1.8% among 71,000. AmpC nitrocefin hydrolysis, absorbance 480 nm, no detergent; also: % of control where 0% means no effect
Target sequence (P00811 whole entry, looked up): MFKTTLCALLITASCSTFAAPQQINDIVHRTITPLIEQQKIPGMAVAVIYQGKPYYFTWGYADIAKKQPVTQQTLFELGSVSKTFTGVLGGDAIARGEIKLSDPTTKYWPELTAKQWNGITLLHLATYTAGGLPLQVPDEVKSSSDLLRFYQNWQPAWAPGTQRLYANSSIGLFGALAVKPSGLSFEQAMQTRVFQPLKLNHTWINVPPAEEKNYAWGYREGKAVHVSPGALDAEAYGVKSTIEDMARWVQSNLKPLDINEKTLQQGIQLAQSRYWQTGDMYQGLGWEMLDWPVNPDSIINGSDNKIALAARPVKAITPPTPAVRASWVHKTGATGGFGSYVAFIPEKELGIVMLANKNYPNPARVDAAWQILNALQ
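AmpC in 20 mM phosphate buffer pH 7.0 was preincubated 15 min at room temperature with compounds. Nitrocefin (800 uM stock) was then added and hydrolysis followed at 480 nm every 20 s for 4 min.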
Prx2 Sm inh = blocks S. mansoni peroxiredoxin 2 enzymatic activity | S. mansoni Prx2 activity coupled to TGR/GSH (TGR is thioredoxin glutathione reductase), NADPH fluorescence loss, qHTS | Potency, µM | hit rate 0.07% among 65,000 | AID 448
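qHTS, coupled TGR/Prx2 format; 15 min compound preincubation at RT; reaction started with H2O2 (2.5 mM aliquot); kinetic NADPH fluorescence decrease, ex 365/em 450 nm.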
AmpC inh det = AmpC beta-lactamase inhibition, detergent assay; P00811; purified AmpC, nitrocefin hydrolysis with detergent; Potency, µM (highest dose often 28.7 µM), without a hit: at the highest dose activity change, negative = inhibition; hit rate 0.09% among 71,000; active = well fitted curve in the direction sought with a large enough effect; inconclusive = small, poorly fitted or top-dose-only effect; also: % is scaled to controls: 0 for no effect and ±100 for the full control effect
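E. coli AmpC (5.3 nM) in 20 mM phosphate pH 7.0 with 0.01% Triton X-100, preincubated 15 min RT with compound; nitrocefin (2 uL of 800 uM stock) hydrolysis followed by 480 nm absorbance every 20 s over 4 min.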
* = called active by the depositor; ? = inconclusive; . = no result shown; ! = repeats disagree; [ ] = remark or other dose. Unless noted, calls follow the shape of the full dose curve. Potency is read from the fitted curve at half-maximal effect.

SMILES | Anthrax LT inh | AmpC nodet inh | Prx2 Sm inh | AmpC inh det
CC(C)CC(NS(=O)(=O)c1ccc2c(c1)oc(=O)n2C)C(=O)NCc1cccnc1 (stereo not given) | -7% | 4µM*[single pt active] | >57 | 14%
NC(=O)[C@@H]1CCCNC1 | 3%[8 µM] | -2%[5.75 µM] | >57 | -1%[5.75 µM]
O=C(NCc1ccccc1)c1c[nH]c2ccc(S(=O)(=O)Nc3ccc4c(c3)OCCO4)cc2c1=O | -6% | 10µM* | >57 | -2%
c1nc(NCCc2cnc[nH]2)c2[nH]cnc2n1 | 5%[8 µM] | -5%[5.75 µM] | >57 | -2%[5.75 µM]
COc1ccc(CCNC(=O)CSc2ncnc3c2oc2ccccc23)cc1OC | -15% | 58% | >57 | 11%
CCc1ccc(N2CSC3=C(C#N)C(c4cccs4)CC(=O)N3C2)cc1 (stereo not given) | -29% | -13% | >57 | -6%
Cc1nc2c(c(=O)n1Cc1ccccc1Cl)c1nc3ccccc3nc1n2Cc1ccco1 | 7.9µM* | 6% | >57 | 0%
O=C(Cn1ncc2c(=O)oc3ccccc3c21)NCC1COc2ccccc2O1 (stereo not given) | -3% | 0.79µM* | >57 | 13%
CC1CC(C)CN(CCCNC(=O)CC2Oc3ccccc3NC2=O)C1 (stereo not given) | -9% | 4µM*[single pt active] | >57 | 11%
CC(C)[C@H](O)C1=CCCCC1=O | 11%[0.32 µM] | . | . | .
CC[C@]1(c2ccccc2)NC(=O)N(C)C1=O | 1%[3.58 µM] | -4%[12.8 µM] | >57 | -2%[12.8 µM]
COc1ccc(S(=O)(=O)Cc2ccc(C(=O)N3CCN(c4ccc(Cl)cc4)CC3)o2)cc1 | 13µM* | 84% | >57 | 5%
COc1ccc([C@@H](Nc2ncccn2)c2cc3c(cc2O)OCO3)cc1 | -22%[8 µM] | -3%[5.75 µM] | >57 | -1%[5.75 µM]
COc1ccc(OC)c(Nc2nc(-c3cccs3)cs2)c1 | ? | 4% | >57 | 13%
O=C(c1cnccn1)N1CCC2(CC1)CCN(c1ccccc1)CC2 | 18% | 37% | >57 | -4%
[N-]=[N+]=CC(=O)CC[C@H](N)C(=O)O | -10%[8 µM] | 0%[5.75 µM] | >57 | -1%[5.75 µM]
CC1Cc2ccccc2N1C(=O)CSc1nnc(NC(=O)Cc2cccs2)s1 (stereo not given) | ? | 13µM*[single pt active] | >57 | 8%
COc1ccc(C)cc1C(=O)CCC(=O)Nc1ccccc1N1CCOCC1 | 16µM* | 54% | >57 | -3%
OCc1ccncc1.OCc1ccncc1.[Cl][Pt]([Cl])([Cl])[Cl] | ? | 0%[5.75 µM] | ? | -10%[5.75 µM]
Cc1cc(=O)[nH]c2cc3oc4ccccc4c3cc12 | 2%[8 µM] | 15%[5.75 µM] | >57 | -4%[5.75 µM]
O=C1CSC2(CCN(CCCN3c4ccccc4Sc4ccc(Cl)cc43)CC2)N1 | 7%[8 µM] | 69%[5.75 µM] | >57 | -5%[5.75 µM]
CN(C)c1ncc2ncc(=O)n(C)c2n1 | 0% | 8% | >57 | 5%
C=C(C)c1cccc(C(C)(C)NC(=O)N2CCN(c3ccccn3)CC2)c1 | -22% | 4µM*[single pt active] | >57 | 14%
Cn1nc(-c2ccc(Cl)cc2)c2cc(C(=O)N3CCN(c4ccccn4)CC3)sc21 | ? | 4µM*[single pt active] | >57 | 7%
CCCSc1nc(C)c(-c2csc(C(C#N)=C3CCCC3)n2)cc1C#N | -12% | 13µM* | >57 | 0%
SMILES | Anthrax LT inh | AmpC nodet inh | Prx2 Sm inh | AmpC inh det
COC(=O)c1cccc(C(=O)Nc2ccc(C)cc2)n1 | 5µM* | 23% | >57 | -4%
Cc1nn(-c2ccccc2)c2nc(N)c(C#N)c(-c3ccc(F)cc3)c12 | 5µM* | 3% | . | 0%
Cc1ccccc1-c1cc(NCc2ccccc2)ncn1 | 17% | 15% | >57 | 9%
CC[C@@H](c1ccccc1)n1c(=O)n2n(c1=O)[C@H]1[C@H](O)[C@H]3O[C@H]3C(=O)[C@H]1CC2 | 6%[8 µM] | . | . | .
Cc1noc(C)c1C(=O)N1CCC2(CCCN(CC(C)C)C2)CC1 | 9% | 131% | >57 | -6%
NC(=O)c1ccsc1NC(=O)c1nc(-c2ccccc2)n(-c2ccccc2)n1 | 10µM* | -24% | ? | -1%
COc1ccccc1-c1ccc2ncnc(N(C)C)c2c1 | -27% | 111% | >57 | 10%
CCc1ccc(-c2cn(-c3nc(C)cc(C)n3)c(=N)o2)cc1 | 13µM* | 19% | >57 | 12%
O=C(Nc1ccc2c(c1)OCCO2)C1CCCN(S(=O)(=O)c2cccnc2)C1 (stereo not given) | ? | 4µM*[single pt active] | >57 | 12%
CC(=O)N1CCC2(CC1)CCN(c1cccc(-c3ccccc3)c1)CC2 | -5% | 159% | >57 | -4%
COc1ccc(OC)c(C2CC(=O)c3c([nH]c(C(=O)OC(C)C)c3C)C2)c1 (stereo not given) | ? | 2.5µM*[single pt active] | >57 | 11%
O=C1c2ccccc2C(Nc2ccc(Cl)cn2)N1c1cccnc1 (stereo not given) | -12% | 4µM*[single pt active] | >57 | 12%
O=C(Nc1cc(Cl)ccc1Cl)c1noc2c1CCCC2 | -16% | 4µM*[single pt active] | >57 | 11%
Cc1cc(C(=O)CSc2nc3ccccc3n2CCC#N)c(C)n1Cc1cccs1 | -26% | 16µM* | >57 | -1%
O=C1[C@H]2[C@H]3[C@H](O)[C@H](O)C/C(=N/OC[C@@H](O)COCc4ccco4)[C@@H]3CC[C@@H]2C(=O)N1Cc1ccccc1 | -3%[8 µM] | . | . | .
Cc1cc(Cc2c(C)c(C)c(Cc3cc(C)cc(C(C)(C)C)c3O)c(C)c2C)c(O)c(C(C)(C)C)c1 | -6%[8 µM] | -7%[5.75 µM] | >57 | -1%[5.75 µM]
Cn1c(C(=O)NCCCN2CCCCCC2)cc2c(=O)n(C)c3ccccc3c21 | 4µM* | 130% | . | 14%
c1ccc(-c2nnc3sc(CN4CCC5(CC4)OCCO5)cn23)cc1 | 8% | 5% | >57 | -4%
c1ccc2sc(C3(N4CCCCC4)CCCCC3)cc2c1 | 25µM* | 27% | >57 | -3%
COc1ccc(C(=O)N2CCC3(CC2)CN(CC(C)C)C3)cc1 | 12% | 70% | >57 | -3%
N#Cc1cccc(NC(=O)N2CCCC3(CCN(C(=O)c4ccco4)CC3)C2)c1 | ? | 36% | >57 | 11%
CC1=C(C(=O)OC(C)C)C(c2cccc(F)c2)n2ncnc2N1 (stereo not given) | ? | 4µM*[single pt active] | >57 | 14%
CN1CC=C(c2c[nH]c3ccccc23)CC1 | -13% | 4µM*[single pt active] | >57 | 11%
COC(=O)C/C=C\[C@@H](C)[C@@H](/C=N\OC[C@@H](O)COCc1ccco1)OC | -11%[8 µM] | . | . | .
COc1ccc(C2CC(=O)N3CN(c4ccc(C)c(Cl)c4)CSC3=C2C#N)cc1OC (stereo not given) | 6.3µM* | 6% | >57 | 5%
SMILES | Anthrax LT inh | AmpC nodet inh | Prx2 Sm inh | AmpC inh det
COc1cccc(Cn2c(=O)c(C)nc3cnc(N4CCOCC4)nc32)c1 | 6% | 5% | >57 | 2%
CN(C)CCNC(=O)c1ccc(CS(=O)(=O)c2c(Cl)cccc2Cl)o1 | -22% | 10% | >57 | 4%
COc1ccc(NC(=O)Nc2nnc(N3CCC(C)CC3)s2)cc1OC | -1% | 4µM*[single pt active] | >57 | 18%
Nc1ccc(S(=O)(=O)c2ccc(NCN3C(=O)NC(=O)C(=O)C3=O)cc2)cc1 | -8%[8 µM] | -9%[5.75 µM] | >57 | -1%[5.75 µM]
CC1(C)Cn2c(nnc2-c2ccccc2)S1 | -6% | -3% | >57 | -1%
c1ccc(C2CC(c3ccccc3)n3ncnc3N2)cc1 (stereo not given) | 7% | 16% | >57 | 0%
